Experimental data published in PubChem BioAssay (NCATS).
Results filed as inconclusive are left out. Where a call stands in place of a potency, no number is given. Unmarked numbers belong to inactive results. The source made the active and inactive calls. Calls come from the whole dose curve; as a rule, active = well fitted inhibition curve with a large enough effect; inconclusive = small, poorly fitted or top-dose-only effect; inactive = flat fitted curve, though single readings scatter. Residues, ends and D or L forms follow the SMILES beside them. *: point of attachment. Cbz = O=C(OCc1ccccc1)*
Potency is the fitted concentration of half-maximal effect.

Each compound was assayed on HaCat (assay: Cytotoxic Profiling of Annotated Libraries Using Quantitative High-Throughput Screening (AID 1296008; note: nearly all actives have a fitted effect of over 60% in size)). Conditions: Five cell lines viability, CellTiter-Glo ATP luminescence, 48-72 h; max response: stronger effect = lower value.
In short: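 Cells exposed to compounds for 48 or 72 hr at 37 degrees Celsius. Viability read as ATP-coupled luminescence with CellTiter-Glo after 10 min at room temperature.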
In the case of COc1cc(C(=O)NC2CCN(C)CC2)ccc1Nc1ncc2c(n1)N(C1CCCC1)CCC(=O)N2C(C)C, the max response is reported as -42.1%. For Nc1nc2c(c(=O)[nH]1)N(C=O)[C@H](CNc1ccc(C(=O)N[C@@H](CCC(=O)O)C(=O)O)cc1)CN2, the outcome was “inactive”. O=C(O)C[C@H](O)C[C@H](O)C=Cc1c(C2CC2)nc2ccccc2c1-c1ccc(F)cc1 was tested, and the Potency was 4.69 µM (active). CC(C)C[C@@H](C=O)NC(=O)[C@H](CC(C)C)NC(=O)[C@H](CC(C)C)NC(=O)OCc1ccccc1 (Cbz-Leu-Leu-Leu-aldehyde) was tested, and the Potency was 3.32 µM (active). COC(=O)C=CC(=O)OC was tested, and the outcome was “inactive”. For CC(C)(C)[C@H](NC(=O)c1ccc(N)c(Cl)c1)C(=O)N1CCC[C@@H]1C(=O)N[C@H](C#N)CC(=O)O, the outcome was “inactive”. CCC(C=C[C@@H]1OC(=O)C=C[C@H]1C)=C[C@H](C)CC=CC(C)=C[C@@H](C)C(=O)[C@@H](C)[C@H](O)[C@@H](C)CC(C)=CC(=O)O was tested, and the Potency was 0.11 µM (active). For CC[C@H]1OC(=O)[C@H](C)[C@@H](O[C@H]2C[C@@](C)(OC)[C@@H](O)[C@H](C)O2)[C@H](C)[C@@H](O[C@@H]2O[C@@H](C)C[C@H](N(C)C)[C@@H]2O)[C@](C)(O)C[C@@H](C)C(=O)[C@H](C)[C@@H](O)[C@]1(C)O, the outcome was “inactive”. COc1cc(C[C@@H](CO)[C@H](CO)Cc2ccc(O)c(OC)c2)ccc1O was tested, and the outcome was “inactive”. For CN1C(C(=O)Nc2ccccn2)=C(O)c2sc(Cl)cc2S1(=O)=O, the outcome was “inactive”. For Oc1cc2c(cc1O)C1c3ccc(O)c(O)c3OCC1(O)C2 (centres undefined), the outcome was “inactive”. For CNC(=O)Nc1ccc(-c2nc(N3CC4CCC(C3)O4)c3cnn(C4CCC5(CC4)OCCO5)c3n2)cc1, the max response was -19.6%. For C=CC(=O)Nc1cccc(Nc2nc(NC3CCC(N(C)C)CC3)nc3c2ncn3C(C)C)c1 (centres undefined), the Potency was 7.43 µM (active). For CC(=O)O[C@]1(C(C)=O)CC[C@H]2[C@@H]3C=C(C)C4=CC(=O)CC[C@]4(C)[C@@H]3CC[C@@]21C, the outcome was “inactive; activator”. Work on CC1=C(C(=O)Nc2cc3cn[nH]c3cc2F)C(c2ccc(Cl)cc2F)N=C(c2ccnc(Cl)c2)N1 (centres undefined) yielded a max response of -46.1%. In the case of C[C@@H](NCc1cc2ccccc2[nH]1)c1cccc2ccccc12, the outcome is reported as “inactive”. For CC(=O)O[C@H]1C[C@@H]2CC[C@H]3[C@H]4C[C@H]([N+]5(C)CCCCC5)[C@@H](OC(C)=O)[C@@]4(C)CC[C@@H]3[C@@]2(C)C[C@H]1[N+]1(C)CCCCC1, the outcome was “inactive”. With C=CC[C@@H]1C=C(C)C[C@H](C)C[C@H](OC)[C@H]2O[C@@](O)(C(=O)C(=O)N3CCCC[C@H]3C(=O)O[C@H](C(C)=C[C@@H]3CC[C@H](O)[C@H](OC)C3)[C@@H](C)[C@@H](O)CC1=O)[C@@H](C)C[C@@H]2OC the outcome was “inactive”. In the case of C[C@@H]1C(=O)O[C@H]2CC34[C@H]5C[C@@H](C(C)(C)C)C36[C@H](OC(=O)[C@@H]6O)O[C@@]4(C(=O)O5)[C@]21O (some centres undefined), the outcome is reported as “inactive”. CN(CC(=O)N(Cc1ccc(C2CCCCC2)cc1)c1ccc(C(=O)O)c(O)c1)S(=O)(=O)c1c(F)c(F)c(F)c(F)c1F gave a max response of -3.31%. COc1cc(C)c(C=CC(C)=CC=CC(C)=CC(=O)O)c(C)c1C was tested, and the outcome was “inactive”. In the case of CC(=O)N1CCN(c2ccc(OCc3nn(C)c(C)c3-c3cccc4c(CCCOc5cccc6ccccc56)c(C(=O)O)n(Cc5cccnc5)c34)cc2)CC1, the outcome is reported as “inactive”. In the case of CC(=O)C1=C(O)C=C2Oc3c(C(C)=O)c(O)c(C)c(O)c3C2(C)C1=O (centres undefined), the outcome is reported as “inactive”. For C=Cc1c(C)c2cc3nc(cc4[nH]c(cc5nc(cc1[nH]2)C(C)=C5CCC(=O)O)c(CCC(=O)OC)c4C)[C@@]1(C)C3=CC=C(C(=O)OC)[C@H]1C(=O)OC, the outcome was “inactive”. NC[C@H]1O[C@H](O[C@H]2[C@@H](O)[C@@H](O[C@H]3O[C@H](CO)[C@@H](O)[C@H](N)[C@@H]3O)[C@H](N)C[C@@H]2N)[C@H](N)C[C@H]1O was tested, and the outcome was “inactive”. O=C1NC(=O)[C@@H](c2cn3c4c(cccc24)CCC3)[C@H]1c1c[nH]c2ccccc12 was tested, and the outcome was “inactive”. In the case of C[C@H](NC(=O)Cc1cc(F)cc(F)c1)C(=O)N[C@H](C(=O)OC(C)(C)C)c1ccccc1, the outcome is reported as “inactive”. In the case of C[N+]1(C)[C@@H]2C[C@@H](OC(=O)C(O)(c3cccs3)c3cccs3)C[C@H]1[C@@H]1O[C@@H]12, the outcome is reported as “inactive”. OCC(O)C(O)C(O)CO (centres undefined) was tested, and the max response was -1.15%. In the case of C=C1C[C@@]2(O)O[C@@]3(C[C@H]2C(C)C)[C@H](C)CC[C@H]13, the outcome is reported as “inactive”. With Cc1cnc(Nc2ccc(N3CCN(C)CC3)cc2)nc1Nc1cccc(S(=O)(=O)NC(C)(C)C)c1 the Potency was 0.296 µM (active). For O=C(c1ccc(F)cc1)N1CCC[C@H](c2nc(-c3ccc(F)cc3)no2)C1, the outcome was “inactive”. In the case of O=C(O)[C@H](CC(=O)N1C[C@@H]2CCCC[C@H]2C1)Cc1ccccc1, the outcome is reported as “inactive”. For COc1ccc([C@@H]2CNC(=O)C2)cc1OC1CCCC1, the outcome was “inactive”.
